# Only a selection was taken, and the strongest signals are over-represented in it overall.
# B1: SUN4P (Saccharomyces cerevisiae), P53616 (protein)
# chain: MGSSHHHHHHSSGLVPRGSHNGSIYGDLADFSGPYEKFEDGTIPCGQFPSGQGVIPISWLDEGGWSGVENTDTSTGGSCKEGSYCSYACQPGMSKTQWPSDQPSDGRSIGGLLCKDGYLYRSNTDTDYLCEWGVDAAYVVSELSNDVAICLTDYPGTENMVIPTYVQAGDSLPLTVVDQDTYYTWQGLKTSAQYYVNNAGISVEDACVWGSSSSGVGNWAPLNFGAGSSDGVAYLSLIPNPNNGNALNFNVKIVAADDSSTVNGECIYENGSFSGGSDGCTVSVTAGKAKFVLYN
# Key:
# Assay in all cases: glycan array binding signal (z-score within array); higher = stronger binding
# Conditions in all cases: glycan notation: IUPAC condensed, linker removed; mutation: R276L
# [1] = target: Fuc(a1-2)Gal(b1-3)[Fuc(a1-4)]GlcNAc(b1-3)[Fuc(a1-3)[Gal(b1-4)]GlcNAc(b1-6)]Gal(b1-4)Glc
# Outline: (§1)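 Glycan array binding is given as a within-array Z-score, which can be read as non-binding when negative. The arrays, 3228 of them, came from the Consortium for Functional Glycomics database and were retained only where the protein sequence was available. Z-scores were averaged across arrays of the same protein sequence at different concentrations or buffers and across linkers.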
# [2] = target: Fuc(a1-2)Gal(b1-3)[Fuc(a1-4)]GlcNAc(b1-3)[Gal(b1-4)GlcNAc(b1-6)]Gal(b1-4)Glc
# Outline: as §1
# [3] = target: Fuc(a1-2)Gal(b1-4)GlcNAc(b1-2)Man(a1-3)[Fuc(a1-2)Gal(b1-4)GlcNAc(b1-2)Man(a1-6)]Man(b1-4)GlcNAc(b1-4)GlcNAc
# Outline: as §1
# [4] = target: Fuc(a1-2)Gal(b1-4)GlcNAc(b1-3)GalNAc
# Outline: as §1
# [5] = target: Fuc(a1-2)Gal(b1-4)GlcNAc(b1-3)[Fuc(a1-2)Gal(b1-4)GlcNAc(b1-6)]GalNAc
# Outline: as §1
# [6] = target: Fuc(a1-2)Gal(b1-4)GlcNAc6S
# Outline: as §1
# [7] = target: Fuc(a1-2)[GalNAc(a1-3)]Gal(b1-3)GalNAc(b1-3)Gal(a1-4)Gal(b1-4)Glc
# Outline: as §1
# [8] = target: Fuc(a1-2)[GalNAc(a1-3)]Gal(b1-3)GlcNAc
# Outline: as §1
# [9] = target: Fuc(a1-2)[GalNAc(b1-3)]Gal
# Outline: as §1
# [10] = target: Gal(a1-3)Gal(b1-3)[Fuc(a1-4)]GlcNAc(b1-2)Man(a1-3)[Gal(a1-3)Gal(b1-3)[Fuc(a1-4)]GlcNAc(b1-2)Man(a1-6)]Man(b1-4)GlcNAc(b1-4)GlcNAc
# Outline: as §1
# Gal(a1-4)GlcNAc = target: Gal(a1-4)GlcNAc
# Outline: as §1
# Gal(b1-2)Gal = target: Gal(b1-2)Gal
# Outline: as §1
# Gal(b1-3)Gal = target: Gal(b1-3)Gal
# Outline: as §1
# Gal(b1-3)GalNAc = target: Gal(b1-3)GalNAc
# Outline: as §1
# Gal(b1-3)GalNAc(b1-3)Gal = target: Gal(b1-3)GalNAc(b1-3)Gal
# Outline: as §1
# [11] = target: Gal(b1-3)GalNAc(b1-4)Gal(b1-4)Glc
# Outline: as §1
# Gal(b1-3)GlcNAc = target: Gal(b1-3)GlcNAc
# Outline: as §1
# [12] = target: Gal(b1-3)GlcNAc(b1-2)Man(a1-3)[Gal(b1-3)GlcNAc(b1-2)Man(a1-6)]Man(b1-4)GlcNAc(b1-4)GlcNAc
# Outline: as §1
# [13] = target: Gal(b1-3)GlcNAc(b1-3)Gal(b1-4)Glc
# Outline: as §1
# [14] = target: Gal(b1-3)GlcNAc(b1-3)Gal(b1-4)GlcNAc(b1-2)[Gal(b1-3)GlcNAc(b1-3)Gal(b1-4)GlcNAc(b1-6)]Man(a1-6)[Gal(b1-3)GlcNAc(b1-3)Gal(b1-4)GlcNAc(b1-2)Man(a1-3)]Man(b1-4)GlcNAc(b1-4)[Fuc(a1-6)]GlcNAc
# Outline: as §1
# [15] = target: Gal(b1-3)[Neu5Ac(a2-6)]GalNAc
# Outline: as §1
# [16] = target: Gal(b1-4)GlcNAc(b1-2)Man(a1-3)Man(b1-4)GlcNAc(b1-4)GlcNAc
# Outline: as §1
# [17] = target: Gal(b1-4)GlcNAc(b1-2)Man(a1-3)[GlcNAc(b1-2)Man(a1-6)]Man(b1-4)GlcNAc(b1-4)GlcNAc
# Outline: as §1
# [18] = target: Gal(b1-4)GlcNAc(b1-2)[Gal(b1-4)GlcNAc(b1-4)]Man(a1-3)[GlcNAc(b1-4)][Gal(b1-4)GlcNAc(b1-2)[Gal(b1-4)GlcNAc(b1-6)]Man(a1-6)]Man(b1-4)GlcNAc(b1-4)GlcNAc
# Outline: as §1
# [19] = target: Gal(b1-4)GlcNAc(b1-3)Gal(b1-4)GlcNAc(b1-2)[Gal(b1-4)GlcNAc(b1-3)Gal(b1-4)GlcNAc(b1-6)]Man(a1-6)[Gal(b1-4)GlcNAc(b1-3)Gal(b1-4)GlcNAc(b1-2)Man(a1-3)]Man(b1-4)GlcNAc(b1-4)GlcNAc
# Outline: as §1
# [20] = target: Gal(b1-4)GlcNAc(b1-3)Gal(b1-4)GlcNAc(b1-3)Gal(b1-4)GlcNAc(b1-2)Man(a1-3)[Gal(b1-4)GlcNAc(b1-3)Gal(b1-4)GlcNAc(b1-3)Gal(b1-4)GlcNAc(b1-2)Man(a1-6)]Man(b1-4)GlcNAc(b1-4)GlcNAc
# Outline: as §1
# [21] = target: Gal(b1-4)GlcNAc(b1-3)Gal(b1-4)GlcNAc(b1-3)Gal(b1-4)GlcNAc(b1-2)[Gal(b1-4)GlcNAc(b1-3)Gal(b1-4)GlcNAc(b1-3)Gal(b1-4)GlcNAc(b1-6)]Man(a1-6)[Gal(b1-4)GlcNAc(b1-3)Gal(b1-4)GlcNAc(b1-3)Gal(b1-4)GlcNAc(b1-2)Man(a1-3)]Man(b1-4)GlcNAc(b1-4)[Fuc(a1-6)]GlcNAc
# Outline: as §1
# [22] = target: Gal(b1-4)GlcNAc(b1-6)GalNAc
# Outline: as §1
# Gal3S6S(b1-4)GlcNAc = target: Gal3S6S(b1-4)GlcNAc
# Outline: as §1
# Gal4S6S(b1-4)GlcNAc = target: Gal4S6S(b1-4)GlcNAc
# Outline: as §1
# GalNAc(b1-4)GlcNAc = target: GalNAc(b1-4)GlcNAc
# Outline: as §1
# Glc(a1-6)Glc(a1-6)Glc = target: Glc(a1-6)Glc(a1-6)Glc
# Outline: as §1
# [23] = target: GlcNAc(a1-4)Gal(b1-3)GlcNAc
# Outline: as §1
# [24] = target: GlcNAc(a1-4)Gal(b1-4)GlcNAc(b1-3)Gal(b1-4)Glc
# Outline: as §1
# [25] = target: GlcNAc(a1-4)Gal(b1-4)GlcNAc(b1-3)Gal(b1-4)GlcNAc
# Outline: as §1
# [26] = target: GlcNAc(b1-3)Gal(b1-4)GlcNAc(b1-3)GalNAc
# Outline: as §1
# [27] = target: Man(a1-3)[Man(a1-6)]Man(b1-4)GlcNAc(b1-4)GlcNAc
# Outline: as §1
# [28] = target: Man(a1-3)[Man(a1-6)]Man(b1-4)GlcNAc(b1-4)[Fuc(a1-6)]GlcNAc
# Outline: as §1
# [29] = target: Neu5Ac(a2-3)Gal(b1-3)GlcNAc
# Outline: as §1
# [30] = target: Neu5Ac(a2-3)Gal(b1-3)[Neu5Ac(a2-6)]GalNAc
# Outline: as §1
# Neu5Ac(a2-3)Gal(b1-4)Glc = target: Neu5Ac(a2-3)Gal(b1-4)Glc
# Outline: as §1
# [31] = target: Neu5Ac(a2-3)Gal6S(b1-4)[Fuc(a1-3)]GlcNAc
# Outline: as §1
# [32] = target: Neu5Ac(a2-3)[GalNAc(b1-4)]Gal(b1-4)Glc
# Outline: as §1
# [33] = target: Neu5Ac(a2-6)Gal(b1-4)GlcNAc(b1-2)Man
# Outline: as §1
# [34] = target: Neu5Ac(a2-6)Gal(b1-4)GlcNAc(b1-2)Man(a1-6)[GlcNAc(b1-2)Man(a1-3)]Man(b1-4)GlcNAc(b1-4)GlcNAc
# Outline: as §1
# [35] = target: Neu5Ac(a2-6)GlcNAc(b1-4)GlcNAc
# Outline: as §1
# [36] = target: Neu5Gc(a2-3)Gal(b1-3)GlcNAc
# Outline: as §1
# [37] = target: Neu5Gc(a2-3)Gal(b1-4)GlcNAc(b1-3)Gal(b1-4)GlcNAc(b1-2)Man(a1-3)[Neu5Gc(a2-3)Gal(b1-4)GlcNAc(b1-3)Gal(b1-4)GlcNAc(b1-2)Man(a1-6)]Man(b1-4)GlcNAc(b1-4)GlcNAc
# Outline: as §1
binder,measurement,setting,value
B1,glycan array binding signal (z-score),[1],-1.15
same,glycan array binding signal (z-score),[2],-0.39
same,glycan array binding signal (z-score),[3],-0.72
same,glycan array binding signal (z-score),[4],-0.667
same,glycan array binding signal (z-score),[5],-0.351
same,glycan array binding signal (z-score),[6],1.81
same,glycan array binding signal (z-score),[7],-0.881
same,glycan array binding signal (z-score),[8],-0.545
same,glycan array binding signal (z-score),[9],1.77
same,glycan array binding signal (z-score),[10],-0.029
same,glycan array binding signal (z-score),Gal(a1-4)GlcNAc,-0.2
same,glycan array binding signal (z-score),Gal(b1-2)Gal,0.046
same,glycan array binding signal (z-score),Gal(b1-3)Gal,1.8
same,glycan array binding signal (z-score),Gal(b1-3)GalNAc,2.6
same,glycan array binding signal (z-score),Gal(b1-3)GalNAc(b1-3)Gal,7.07
same,glycan array binding signal (z-score),[11],11.2
same,glycan array binding signal (z-score),Gal(b1-3)GlcNAc,-0.318
same,glycan array binding signal (z-score),[12],-0.366
same,glycan array binding signal (z-score),[13],-0.852
same,glycan array binding signal (z-score),[14],2.11
same,glycan array binding signal (z-score),[15],2.79
same,glycan array binding signal (z-score),[16],-0.274
same,glycan array binding signal (z-score),[17],-0.054
same,glycan array binding signal (z-score),[18],0.051
same,glycan array binding signal (z-score),[19],-0.671
same,glycan array binding signal (z-score),[20],0.667
same,glycan array binding signal (z-score),[21],2.41
same,glycan array binding signal (z-score),[22],-0.068
same,glycan array binding signal (z-score),Gal3S6S(b1-4)GlcNAc,1.73
same,glycan array binding signal (z-score),Gal4S6S(b1-4)GlcNAc,0.289
same,glycan array binding signal (z-score),GalNAc(b1-4)GlcNAc,-0.514
same,glycan array binding signal (z-score),Glc(a1-6)Glc(a1-6)Glc,-1.11
same,glycan array binding signal (z-score),[23],1.83
same,glycan array binding signal (z-score),[24],-1.22
same,glycan array binding signal (z-score),[25],-0.664
same,glycan array binding signal (z-score),[26],2.14
same,glycan array binding signal (z-score),[27],-0.241
same,glycan array binding signal (z-score),[28],-0.543
same,glycan array binding signal (z-score),[29],0.214
same,glycan array binding signal (z-score),[30],-0.468
same,glycan array binding signal (z-score),Neu5Ac(a2-3)Gal(b1-4)Glc,-1.01
same,glycan array binding signal (z-score),[31],-1.12
same,glycan array binding signal (z-score),[32],1.36
same,glycan array binding signal (z-score),[33],0.374
same,glycan array binding signal (z-score),[34],0.936
same,glycan array binding signal (z-score),[35],2.98
same,glycan array binding signal (z-score),[36],0.424
same,glycan array binding signal (z-score),[37],-0.663

# Source: the supplement of paper PMC8728848
